Data reported in PubChem BioAssay AID1159580 (chemical genetic matrix, 2015).
Hit rate of the full screen: of about 5,500 compounds, about 2,000 (36%) were called active. Inconclusive results (about 18%) are left out. Rule as the data show it: active = normalized growth mostly below about 0.91 (no sharp cut-off); inconclusive = no clear call, values can overlap the other calls; inactive = mostly above about 0.92. This is one part of the list.

Test: chemical genetic growth profiling, strain panel (AID 1159580);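 also: tested at 20 µM; growth read once vehicle control cultures reached saturation at 30 °C; 1 = growth at the plate median or of vehicle wells; lower values mean less growth of the strain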
Conditions: S. cerevisiae deletion strains, growth OD

Measured: normalized growth

NCCCCNS(=O)(=O)c1cccc2c(Cl)cccc12
inactive: locus YAL013W, strain DEP1, active compounds read low 1.01 | locus YAL040C, strain CLN3, active compounds read low 1.02 | locus YDR363W, strain ESC2, active compounds read low 1.01 | locus YER002W, strain NOP16, active compounds read low 1.01 | locus YGR078C, strain PAC10, active compounds read low 1.01 | locus YGR229C, strain SMI1, active compounds read low 1.04 | locus YJR075W, strain HOC1, active compounds read low 0.989 | locus YMR263W, strain SAP30, active compounds read low 1.01 | locus YNL153C, strain GIM3, active compounds read low 0.993 | locus YNL175C, strain NOP13, active compounds read low 1 | locus YNL197C, strain WHI3, active compounds read low 1 | locus YNL224C, strain SQS1, active compounds read low 0.995 | locus YOR083W, strain WHI5 (second series), active compounds read low 1.02 | locus YPL055C, strain LGE1, active compounds read low 1.01
